From PubChem BioAssay (Tox21) come the findings set out here.

Several values for one entry are separate records, joined by “and”; a condition that tells them apart may be missing. Equal values may be shown once. Inconclusive results are not listed. A call without a number means that no potency is given here. Values without a mark were called inactive. Activity calls are given as the source filed them. Calls follow the shape of the dose curve; as a rule, active = well fitted cell-killing curve with a large enough effect in the repeat runs; inconclusive = weak or mixed curves, or effect the other way; inactive = flat fitted curve, though single readings scatter.
Potency is read from the fitted curve at half-maximal effect.

The nature of this assay: qHTS assay to identify small molecule that activate the aryl hydrocarbon receptor (AhR) signaling pathway - cell viability counter screen (AID 743086). Also: nearly all actives have a fitted effect of over 45% in size. Particulars: HepG2-AhR-luc viability, CellTiter-Fluor, 24 h; series mostly up to 70.3 µM; viability change, negative = cytotoxic: at the top concentration. The procedure, abridged: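 Cytotoxicity counter screen: CellTiter-Fluor signal (30 min, 37 C) in 4000 HepG2 cells/well carrying the DRE-luciferase reporter, following 24 h compound exposure at 37 C.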
In general terms: qHTS replaces the single test concentration by a dilution series.
For `CC(C)Cc1ccccc1`, the Potency entry is “inactive”.

`CC1Cc2ccccc2N1NC(=O)c1ccc(Cl)c(S(N)(=O)=O)c1` (configuration not stated): the Potency result is “inactive”.

As for `COC(=O)c1ccc(C(=O)OC)cc1`, the Potency entry was “inactive”.

In the case of `c1ccc2ccccc2c1`, the Potency entry was “inactive”.

Consider `CC(C)(CO)COC(=O)C(C)(C)CO`, for which the Potency entry is “inactive”.

Regarding `O=[N+]([O-])c1cccc(Cl)c1`, the Potency result was “inactive”.

Turning to `CC1COc2ccccc2N1C(=O)C(Cl)Cl` (configuration not stated), the Potency result is “inactive”.

For `CCCCCCCCC`, the Potency result was “inactive”.

Take `Nc1c(S(=O)(=O)O)cc(Br)c2c1C(=O)c1ccccc1C2=O`: the Potency was 24.3 µM (active).

With `Nc1cc(-c2ccncc2)c[nH]c1=O`, the Potency entry is “inactive”.

For the compound `CCCCOCCO`, the Potency result is “inactive”.

Regarding `CC(=O)Nc1ccc(C(=O)O)cc1`, the Potency result was “inactive”.

For `C=CC(=O)OCCCCCCCC(C)C`, the Potency entry was “inactive”.

Turning to `CCCCCCCCCCCCOCC1CO1` (configuration not stated), the Potency result is “inactive”.

On to `CCC(C)C=O` (configuration not stated), for which the Potency result was “inactive”.

`O=S(=O)(O)c1cc(S(=O)(=O)O)c2c(N=Nc3ccccc3)c(O)ccc2c1`: the Potency is 21.8 µM (active) and 21.7 µM (active).

`CC1(C)CC(N=C=O)CC(C)(CN=C=O)C1` (configuration not stated): the Potency result is “inactive”.

With `Clc1cc(Cl)c(Cl)cc1Cl`, the Potency entry was “inactive”.

For `C=C1C2CCC(C2)C1(C)C` (configuration not stated), the Potency entry was “inactive”.

Regarding `C=C(C)C(=O)OCCCCCCCCCCCC`, the Potency result was “inactive”.

With `OC1CCCC1`, the Potency result was “inactive”.

`COCC(C)O` (configuration not stated): the Potency entry was “inactive”.

Regarding `Cc1ccc(C)c(C)c1`, the Potency result was “inactive”.

`O=Nc1ccc(O)cc1`: the “viability change, negative = cytotoxic” value is 0.689%.

In the case of `OCCOCCOCCOCCO`, the Potency result is “inactive”.

With `CCCCOCCOCCOC(=O)CCCCC(=O)OCCOCCOCCCC`, the Potency entry is “inactive”.

For the compound `CC[Si](OC(C)=O)(OC(C)=O)OC(C)=O`, the Potency result is “inactive”.
